Results on 38 molecules are retold here after PubChem BioAssay (NCI).

Compounds without any hit were thinned out: in the full panel of roughly 83,000, 20% have a hit.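 Treatment: one concentration, 48 hours, 96-well format. Scoring: percent growth, with anything below 10 considered active.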 Active and inactive are the calls of the source.

One assay deals with NCI-H460 lung. Nature of the assay: NCI-60 one-dose screen, 48 h (100 = growth as untreated, 0 = no growth, -100 = all killed). The conditions noted are these: 10 µM unless noted.
Consider `CCCC(=O)CC(C)=O.CCCC(=O)CC(C)=O.[Cu]`, for which the growth is 107% (inactive).
Still for that read-out and setting: then `COc1cc(C(C)n2cc(-c3ccccc3)nn2)ccc1OC1CCCCC1` (stereo unspecified), with 70.5% (inactive); and `NC1(N2SC(S)=C3CCCC=C32)CCCCC1`, with 107% (inactive).
Consider `CCN1CCN(c2cc(C)c3cc(NC(=O)c4ccc(OC)c(OC)c4)ccc3n2)CC1`, for which the growth is 25.4% (inactive).
With `CC(C)[C@H](NC(=O)Cn1cc(C(=O)O)nn1)C(=O)O`, the growth was 106% (inactive).
With `C=C[C@@H]1CCC/C=C/[C@@H]2C[C@H](O)C[C@H]2[C@H](O)/C=C/C(=O)O1`, the growth is 13.5% (inactive).
As to `COc1ccc(Nc2nc(N/N=C/c3ccc(O)cc3)nc(Nc3ccc([N+](=O)[O-])cc3)n2)cc1`, the growth was 107% (inactive).
In the case of `Cc1ccc(CN2CCC(C(=O)Nc3ccc(-c4cc5ccccc5[nH]4)cc3)CC2)o1`, the growth was 27.9% (inactive).
Still for that read-out and setting: then `O=C(Nc1ccc(N2CCNCC2)cc1)c1[nH]ncc1Nc1cc(Oc2ccccc2)ncn1`, with -47.1% (active); and `CN1C(=O)N(C)C2C1NN=c1s/c(=C\c3ccc([N+](=O)[O-])cc3)c(=O)n12` (stereo unspecified), with 32% (inactive); and `Nc1ccc(-c2nc3cc(Oc4ccc(Oc5ccc6[nH]c(-c7ccc(N)cc7)nc6c5)cc4)ccc3[nH]2)cc1`, with 95.2% (inactive).
With `COc1cccc2cc(N(C)c3nc(C)nc4ccsc34)ccc12`, the growth is 1.59% (active).
With `COc1cc(/C=C2\CCC/C(=C\c3cc(CN4CCCCC4)c(O)c(OC)c3)C2=O)cc(CN2CCCCC2)c1O`, the growth is 72.7% (inactive).
In the case of `CCOC(=O)C1=C(C)N=c2s/c(=C\c3ccccc3O)c(=O)n2C1c1ccc(OC)c2ccccc12` (stereo unspecified), the growth is -41.8% (active).
As to `CCN1C(=O)N(CC)C2Nn3c(s/c(=C4\C(=O)N(C(C)C)c5ccccc54)c3=O)=NC21` (stereo unspecified), the growth is 21.3% (inactive).
Still for that read-out and setting: then `Cc1c(-c2csc(-n3nc(C(F)(F)F)cc3C(F)(F)F)n2)no[n+]1[O-]`, with 98.9% (inactive); and `CC1(O)COCCCCOc2c(CN)cccc2NC(=O)c2nc(cnc2N)-c2ccc(cc2)S(=O)(=O)C(C)(C)C1` (stereo unspecified), with -61.9% (active).
For `COc1nc2c(c(=O)n1C)N=C1c3ccccc3C(=O)C1C(c1ccccc1)N2` (stereo unspecified), the growth was 103% (inactive).
As to `CS(=O)(=O)Nc1ccc(C(=O)NC(C(=O)NO)c2ccc(-c3cccc(F)c3)cc2)cc1` (stereo unspecified), the growth is 89.7% (inactive).
As to `COc1cc(C(=O)Nc2ccc(-c3nc4ccccc4[nH]3)cc2)cc(OC)c1OC`, the growth is 22.6% (inactive).
As for `Fc1ccc(Oc2ccc(Nc3ncnc4onc(-c5ccccc5)c34)cc2)cc1`, the growth was 102% (inactive).
Consider `CC1=C(CC(=O)c2cccc([N+](=O)[O-])c2)C(=O)c2ccccc2C1=O`, for which the growth was -20.9% (active).
For `COc1ccc(Cn2cc(Cn3c(=O)c(-c4nc5ccccc5[nH]4)cc4ccccc43)nn2)c(OC)c1OC`, the growth is 1.94% (active).
With `COc1ccc(Cn2c(Br)c3c(c2Br)-c2nc(N)sc2CC3)cc1`, the growth is 15.7% (inactive).
`O=C(N/N=C/c1ccccc1O)C(=O)Nc1ccc(F)cc1`: the growth is 23.1% (inactive).
On the same count and under the same terms, in the case of `CCOc1ccc(Nc2ccnc3cc(Cl)ccc23)cc1` it was 5.71% (active); in that of `COc1cc(/C=C2\CN(C)C/C(=C\c3cc(CN4CCCC4)c(O)c(OC)c3)C2=O)cc(CN2CCCC2)c1O`, 34.1% (inactive).
`CCOC(=O)c1cnc2c(C)cccc2c1Nc1ccc(C(C)=O)cc1`: the growth is -68.6% (active).
In the case of `COc1cc(C(=O)O/N=C(\N)Cc2cccc3ccccc23)cc(OC)c1OC`, the growth was -47.9% (active).
In the case of `Nc1ncnc(N)c1NC(=O)c1ccc(OCc2ccccc2)cc1`, the growth is 107% (inactive).
Regarding `O=C1C(=O)c2c(ccc3ccccc23)-c2ccccc21`, the growth is 3.58% (active).
On to `CCOC(=O)c1sc(-c2ccc(OS(=O)(=O)c3cccs3)c(C=O)c2)nc1C`, for which the growth is 3.56% (active).
The same measure, in the same setting: in the case of `O=c1oc2ccc(F)cc2c(=O)n1-c1ccc(Cl)cc1F` it was 3.17% (active); in that of `Cc1ccc(C)c(-c2csc(Nc3ccc(C)c(C)c3)n2)c1`, 38.5% (inactive).
With `Nc1ccc(-n2c(=O)oc3ccc(Cl)cc3c2=O)c(Cl)c1`, the growth is 2.28% (active).
Take `c1ccc(-c2ccc(-c3nc4ccccc4[nH]3)cc2)cc1`: the growth is 95.6% (inactive).
Turning to `COc1ccc(-c2nc(-c3ccccn3)c(-c3ccccn3)n2CC(C)C)cc1OC1CCCC1`, the growth is 5.25% (active).
With `CN(C)c1ccc(N=Cc2ccc(N3CCOCC3)cc2)cc1`, the growth was 92.3% (inactive).

Another assay relates to HOP-92 NSCLC. Described as above. The conditions noted are these: 10 µM unless noted.
As for `CCCC(=O)CC(C)=O.CCCC(=O)CC(C)=O.[Cu]`, the growth was 96.5% (inactive).
Same read-out and setting: in the case of `COc1cc(C(C)n2cc(-c3ccccc3)nn2)ccc1OC1CCCCC1` (stereo unspecified) it was 69.9% (inactive); in that of `NC1(N2SC(S)=C3CCCC=C32)CCCCC1`, 96.6% (inactive).
Regarding `CCN1CCN(c2cc(C)c3cc(NC(=O)c4ccc(OC)c(OC)c4)ccc3n2)CC1`, the growth was 56.4% (inactive).
In the case of `CC(C)[C@H](NC(=O)Cn1cc(C(=O)O)nn1)C(=O)O`, the growth is 99.2% (inactive).
With `C=C[C@@H]1CCC/C=C/[C@@H]2C[C@H](O)C[C@H]2[C@H](O)/C=C/C(=O)O1`, the growth is 25.5% (inactive).
Still for that read-out and setting: then `COc1ccc(Nc2nc(N/N=C/c3ccc(O)cc3)nc(Nc3ccc([N+](=O)[O-])cc3)n2)cc1`, with 109% (inactive).
For the molecule `Cc1ccc(CN2CCC(C(=O)Nc3ccc(-c4cc5ccccc5[nH]4)cc3)CC2)o1`, the growth is 36.8% (inactive).
As for `O=C(Nc1ccc(N2CCNCC2)cc1)c1[nH]ncc1Nc1cc(Oc2ccccc2)ncn1`, the growth was -21% (active).
On to `CN1C(=O)N(C)C2C1NN=c1s/c(=C\c3ccc([N+](=O)[O-])cc3)c(=O)n12` (stereo unspecified), for which the growth was 77.6% (inactive).
The same measure, in the same setting: then `Nc1ccc(-c2nc3cc(Oc4ccc(Oc5ccc6[nH]c(-c7ccc(N)cc7)nc6c5)cc4)ccc3[nH]2)cc1`, with 104% (inactive); and `COc1cccc2cc(N(C)c3nc(C)nc4ccsc34)ccc12`, with 8.89% (active).
On to `COc1cc(/C=C2\CCC/C(=C\c3cc(CN4CCCCC4)c(O)c(OC)c3)C2=O)cc(CN2CCCCC2)c1O`, for which the growth is 47% (inactive).
Take `CCOC(=O)C1=C(C)N=c2s/c(=C\c3ccccc3O)c(=O)n2C1c1ccc(OC)c2ccccc12` (stereo unspecified): the growth was 4.78% (active).
Same read-out and setting: in the case of `CCN1C(=O)N(CC)C2Nn3c(s/c(=C4\C(=O)N(C(C)C)c5ccccc54)c3=O)=NC21` (stereo unspecified) it was 13.9% (inactive); in that of `Cc1c(-c2csc(-n3nc(C(F)(F)F)cc3C(F)(F)F)n2)no[n+]1[O-]`, 96.3% (inactive).
The same measure, in the same setting: in the case of `CC1(O)COCCCCOc2c(CN)cccc2NC(=O)c2nc(cnc2N)-c2ccc(cc2)S(=O)(=O)C(C)(C)C1` (stereo unspecified) it was -5.59% (active); in that of `COc1nc2c(c(=O)n1C)N=C1c3ccccc3C(=O)C1C(c1ccccc1)N2` (stereo unspecified), 89.2% (inactive).
Still for that read-out and setting: in the case of `CS(=O)(=O)Nc1ccc(C(=O)NC(C(=O)NO)c2ccc(-c3cccc(F)c3)cc2)cc1` (stereo unspecified) it was -8.77% (active).
As for `COc1cc(C(=O)Nc2ccc(-c3nc4ccccc4[nH]3)cc2)cc(OC)c1OC`, the growth was 56.4% (inactive).
For `Fc1ccc(Oc2ccc(Nc3ncnc4onc(-c5ccccc5)c34)cc2)cc1`, the growth was 88.8% (inactive).
Take `CC1=C(CC(=O)c2cccc([N+](=O)[O-])c2)C(=O)c2ccccc2C1=O`: the growth was -22.3% (active).
As to `COc1ccc(Cn2cc(Cn3c(=O)c(-c4nc5ccccc5[nH]4)cc4ccccc43)nn2)c(OC)c1OC`, the growth is -2.19% (active).
With `COc1ccc(Cn2c(Br)c3c(c2Br)-c2nc(N)sc2CC3)cc1`, the growth is 58.5% (inactive).
With `O=C(N/N=C/c1ccccc1O)C(=O)Nc1ccc(F)cc1`, the growth is 65% (inactive).
Same read-out and setting: in the case of `CCOc1ccc(Nc2ccnc3cc(Cl)ccc23)cc1` it was -25% (active); in that of `COc1cc(/C=C2\CN(C)C/C(=C\c3cc(CN4CCCC4)c(O)c(OC)c3)C2=O)cc(CN2CCCC2)c1O`, 66.8% (inactive).
For the molecule `CCOC(=O)c1cnc2c(C)cccc2c1Nc1ccc(C(C)=O)cc1`, the growth is -1.13% (active).
`COc1cc(C(=O)O/N=C(\N)Cc2cccc3ccccc23)cc(OC)c1OC`: the growth is -7.36% (active).
For the molecule `Nc1ncnc(N)c1NC(=O)c1ccc(OCc2ccccc2)cc1`, the growth is 106% (inactive).
In the case of `O=C1C(=O)c2c(ccc3ccccc23)-c2ccccc21`, the growth is -20.6% (active).
On to `CCOC(=O)c1sc(-c2ccc(OS(=O)(=O)c3cccs3)c(C=O)c2)nc1C`, for which the growth is 11.9% (inactive).
Consider `O=c1oc2ccc(F)cc2c(=O)n1-c1ccc(Cl)cc1F`, for which the growth was -14.3% (active).
Consider `Cc1ccc(C)c(-c2csc(Nc3ccc(C)c(C)c3)n2)c1`, for which the growth is 27.1% (inactive).
Same read-out and setting: then `Nc1ccc(-n2c(=O)oc3ccc(Cl)cc3c2=O)c(Cl)c1`, with -13.1% (active); and `c1ccc(-c2ccc(-c3nc4ccccc4[nH]3)cc2)cc1`, with 69.7% (inactive); and `COc1ccc(-c2nc(-c3ccccn3)c(-c3ccccn3)n2CC(C)C)cc1OC1CCCC1`, with 35.2% (inactive).
Turning to `CN(C)c1ccc(N=Cc2ccc(N3CCOCC3)cc2)cc1`, the growth was 100% (inactive).
